Screens as filed in PubChem BioAssay.
Rows were chosen to be rich in hits. Some 4.6% of all compounds tested hit in one or more screens of this group.
D1 ag: Allosteric Agonists of the Human D1 Dopamine Receptor: qHTS. D(1A) dopamine receptor (Homo sapiens), P21728. HEK293 T-REx D1 cells, calcium flux, agonist mode. activation, % at 2 µM. 1% of 360,000 active. AID 504660, 2011
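Tetracycline-induced HEK293 TREx D1 cells, force-coupled to calcium signalling, were dye-loaded with a no-wash calcium kit. Compound was pin-added after a 10 s baseline. Fluorescence was read kinetically at 1 cycle/s for 180 s, with calcium rises flagged as agonism.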
D1 antagonist: Antagonist of Human D 1 Dopamine Receptor: qHTS. D(1A) dopamine receptor (Homo sapiens), P21728. activity change, negative = inhibition, % at 10 µM. AID 504652, 2011. 3.2% of 360,000 active. HEK293 TREx D1 cells, calcium flux, dopamine EC80; active compounds read low; in the data active = activity change below about -30%
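Antagonism measured as reduced calcium response to an EC80 dopamine addition following 180 s compound pre-read; cells were inducible HEK293 Trex D1 plated overnight at 30 C, read kinetically at 1 cycle/sec.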
TRHR enhancer: qHTS for Small Molecule Agonists and Allosteric Enhancers of Human TRH Receptor: Primary Screen for Enhancers | Thyrotropin-releasing hormone receptor (Homo sapiens), P34981 | TRHR cells, fluo-8 calcium fluorescence, EC20 TRH enhancement | enhancement, % at 2 µM | 0.66% of 360,000 active | AID 493056, 2011; in the data active = enhancement above about 30%
Target sequence (P34981 whole entry, looked up): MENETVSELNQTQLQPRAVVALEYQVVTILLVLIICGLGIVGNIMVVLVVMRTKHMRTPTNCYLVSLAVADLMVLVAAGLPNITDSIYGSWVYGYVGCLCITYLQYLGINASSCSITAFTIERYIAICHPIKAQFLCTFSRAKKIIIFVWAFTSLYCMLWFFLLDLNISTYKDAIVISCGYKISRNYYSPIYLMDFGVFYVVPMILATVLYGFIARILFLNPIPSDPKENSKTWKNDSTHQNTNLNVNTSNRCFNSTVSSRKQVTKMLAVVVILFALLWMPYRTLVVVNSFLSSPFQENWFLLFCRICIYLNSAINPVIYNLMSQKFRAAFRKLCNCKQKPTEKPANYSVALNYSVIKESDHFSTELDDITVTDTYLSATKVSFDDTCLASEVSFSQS
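Enhancer read-out: after compound pinning and an initial kinetic agonist-mode read, an EC20 of TRH (10 nM final) was injected and fluo-8 calcium signal (Ex 480/Em 530) followed at 1 s/cycle for 100 cycles in TRHR-expressing cells.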
D1 potentiator: Potentiators of Human D1 Dopamine Receptor: qHTS; 0.036% of 360,000 active; potentiation, % at 10 µM; AID 504651, 2011; HEK293 TREx D1 cells, calcium flux, dopamine EC20 potentiation; in the data active = potentiation above about 30%
TRHR agonist: qHTS for Small Molecule Agonists and Allosteric Enhancers of Human TRH Receptor: Primary Screen for Agonists. 0.18% of 360,000 active. Thyrotropin-releasing hormone receptor (Homo sapiens), P34981. activation, % at 2 µM. TRHR cells, calcium flux fluo-8, FDSS agonist mode
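In this calcium-flux screen, cells bearing human TRHR are dye-loaded with fluo-8, baselined for 10 cycles, then exposed to library compounds; positive kinetic calcium responses during the agonist phase mark hits, with TRH as control.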
Numbers stand for hits; ! = a repeat was not active. Rule as the data show it, unless noted: active = activation above about 30%; inactive = the rest.

For O=C(CCCn1c(=O)[nH]c2ccsc2c1=O)N1CCN(c2cccc(C(F)(F)F)c2)CC1 the results were D1 ag inactive, D1 antagonist inactive, TRHR enhancer inactive, D1 potentiator inactive and TRHR agonist inactive.
For Cc1ccc(-c2cc(C(=O)N3CCCCCC3)no2)cc1 the results were D1 ag inactive, D1 antagonist inactive, TRHR enhancer inactive, D1 potentiator inactive and TRHR agonist inactive.
`O=C(O)c1c(C(=O)N2N=C3/C(=C/c4ccccc4)CCCC3C2c2ccccc2)cccc1[N+](=O)[O-]` (stereo not given) gave D1 ag inactive, D1 antagonist inactive, TRHR enhancer inactive, D1 potentiator inactive and TRHR agonist inactive.
For COc1ccccc1C(=O)NNC(=S)NC(=O)c1cc(OC)c(OC)c(OC)c1 the results were D1 ag inactive, D1 antagonist inactive, TRHR enhancer inactive, D1 potentiator inactive and TRHR agonist inactive.
`CCN(CC)S(=O)(=O)c1cc(C)c(C)cc1OCC(=O)NC1CCCC1` gave D1 ag inactive, D1 antagonist -34, TRHR enhancer inactive, D1 potentiator inactive and TRHR agonist inactive.
`CNC(=O)c1ccccc1NC(=O)C1CC(=O)N(C(C)C)C1` (stereo not given) gave D1 ag inactive, D1 antagonist inactive, TRHR enhancer 37, D1 potentiator inactive and TRHR agonist inactive.
For CCN1Cc2c(/C=C/c3ccccc3)nc3ccc(OC)cc3c2N(c2cccc(Cl)c2)C1 the results were D1 ag inactive, D1 antagonist -63, TRHR enhancer inactive, D1 potentiator inactive and TRHR agonist inactive.
Screening Cc1ccc(C)n1-c1ccc(C(=O)NCc2ccncc2)cc1 returned D1 ag inactive, D1 antagonist inactive, TRHR enhancer 31, D1 potentiator inactive and TRHR agonist inactive.
Screening Cc1ccc(-n2nc3c(N4CCC(C(=O)NCCc5ccccc5)CC4)nnc(C)c3c2C)cc1 returned D1 ag inactive, D1 antagonist -72.4, TRHR enhancer inactive, D1 potentiator inactive and TRHR agonist inactive.
Screening CC(C)C(NC(=O)CCN1C(=O)c2ccccc2C1=O)c1ccccc1 (stereo not given) returned D1 ag inactive, D1 antagonist inactive, TRHR enhancer inactive, D1 potentiator inactive and TRHR agonist inactive.
For CC(=O)c1ccc(N2CCN(c3ccc(S(=O)(=O)NCCN(C)C)cc3[N+](=O)[O-])CC2)cc1 the results were D1 ag inactive, D1 antagonist inactive, TRHR enhancer inactive, D1 potentiator inactive and TRHR agonist inactive.
Screening CN=C(NC1CCCCC1)c1ccc([N+](=O)[O-])cc1 returned D1 ag inactive, D1 antagonist inactive, TRHR enhancer inactive, D1 potentiator inactive and TRHR agonist inactive.
For CCC1(c2ccc(F)cc2)NC(=O)N(CC(=O)NC2CC2)C1=O (stereo not given) the results were D1 ag inactive, D1 antagonist inactive, TRHR enhancer inactive, D1 potentiator inactive and TRHR agonist inactive.
`CCN(CCCNC(=O)c1cc(Nc2ccccc2OC)nc2ccccc12)c1cccc(C)c1` gave D1 ag inactive, D1 antagonist -35, TRHR enhancer inactive, D1 potentiator inactive and TRHR agonist inactive.
For Cc1ccc(NC(=O)c2ccc(F)c(S(=O)(=O)N3CCc4ccccc4C3)c2)cc1F the results were D1 ag inactive, D1 antagonist inactive, TRHR enhancer inactive, D1 potentiator inactive and TRHR agonist inactive.
For COc1ccc(S(=O)(=O)Nc2cc(S(=O)(=O)c3ccccc3)c(O)c(C)c2C)cc1 the results were D1 ag inactive, D1 antagonist inactive, TRHR enhancer inactive, D1 potentiator inactive and TRHR agonist inactive.
CC(=O)Nc1ccc(Cl)c(C(N)=O)c1 was read as D1 ag inactive, D1 antagonist inactive, TRHR enhancer inactive, D1 potentiator inactive and TRHR agonist inactive.
`CCOc1ccc(N2CC(c3nc4ccccc4n3Cc3cccc(Cl)c3)CC2=O)cc1` (stereo not given) gave D1 ag inactive, D1 antagonist -34, TRHR enhancer inactive, D1 potentiator inactive and TRHR agonist inactive.
CC(=O)c1c(C)oc2c(Br)cc(NS(=O)(=O)c3ccc(Br)cc3)cc12 was read as D1 ag inactive, D1 antagonist -47, TRHR enhancer inactive, D1 potentiator inactive and TRHR agonist inactive.
Screening O=C(CCCN1Cc2ccccc2C1)c1ccc(F)cc1 returned D1 ag inactive, D1 antagonist -71, TRHR enhancer inactive, D1 potentiator inactive and TRHR agonist inactive.
COc1cc2c(-c3ccccc3Cl)nc3c(c(C)nn3-c3ccccc3)c2cc1OC was read as D1 ag inactive, D1 antagonist inactive, TRHR enhancer inactive, D1 potentiator inactive and TRHR agonist inactive.
For CN(Cc1cccs1)c1ncnc2sccc12 the results were D1 ag inactive, D1 antagonist inactive, TRHR enhancer inactive, D1 potentiator inactive and TRHR agonist inactive.
For Cc1nnc(SCc2ccc(C(=O)O)cc2)s1 the results were D1 ag inactive, D1 antagonist inactive, TRHR enhancer inactive, D1 potentiator inactive and TRHR agonist inactive.
Screening CNC(=O)C1CC(=O)N/C(=N/N=C(\C)c2cccs2)S1 (stereo not given) returned D1 ag inactive, D1 antagonist -32, TRHR enhancer inactive, D1 potentiator inactive and TRHR agonist inactive.
Screening CC(C)(Oc1ccc(-c2ccco2)cc1)C(=O)O returned D1 ag inactive, D1 antagonist -46, TRHR enhancer inactive, D1 potentiator inactive and TRHR agonist inactive.
`Cc1ccc(OCCn2cnc3c2c(=O)n(C)c(=O)n3C)cc1` gave D1 ag inactive, D1 antagonist -32, TRHR enhancer inactive, D1 potentiator inactive and TRHR agonist inactive.
CNCCCCOc1ccccc1-c1ccccc1 was read as D1 ag 38, D1 antagonist -48, TRHR enhancer inactive, D1 potentiator inactive and TRHR agonist inactive.
`CCc1nnc(NC(=O)C(C)N2C(=O)C3C4C=CC(C4)C3C2=O)s1` (stereo not given) gave D1 ag inactive, D1 antagonist -43, TRHR enhancer inactive, D1 potentiator inactive and TRHR agonist inactive.
COc1cc(/C=C/C(=O)OCC(=O)c2ccc3c(c2)NC(=O)CO3)ccc1OC(F)F was read as D1 ag inactive, D1 antagonist inactive, TRHR enhancer inactive and TRHR agonist inactive.
Screening CCC(=O)NC(/C=C/c1ccccc1)c1cc([N+](=O)[O-])c2cccnc2c1O (stereo not given) returned D1 ag inactive, D1 antagonist inactive, TRHR enhancer 32, D1 potentiator inactive and TRHR agonist inactive.
CN(C)CCCN(C(=O)c1ccc2c(c1)CCCC2)c1nc2cc3c(cc2s1)OCO3 was read as D1 ag 39, D1 antagonist inactive, TRHR enhancer inactive, D1 potentiator inactive and TRHR agonist inactive.
